KKLEB cytotox = CF airway cell cytotoxicity counter-screen | KKLEB CF airway cells viability, ATPlite luminescence, overnight; hits give low values; cells stimulated with P. aeruginosa culture filtrate | activity change (cytotoxicity), % at 5 µM | 0.36% of 360,000 active;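 active = corrected activity change at or below -50% at 5 µM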
Shn3 inh set2 = Schnurri-3 reporter inhibition in Clone20 osteoblasts | Clone20 osteoblast Shn3 3'UTR firefly luciferase, 24 h | inhibition, % at 12.5 µM | 0.52% of 360,000 active | AID 588674;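 active = mean inhibition of at least 75% with every replicate also reaching 75%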
Peg3 prom inh-1 = Peg3 promoter activity inhibition | inhibition, % at 20 µM | HeLa PEG-Prom luciferase reporter, luminescence, overnight | AID 588405 | 1.7% of 360,000 active;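 active = inhibition of at least 50% at 20 µM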
HIF-2a inh = blocks HIF-2a reporter activity. inhibition, % at 18.8 µM. AID 624352. 786-0 RCC cells HIF-2a reporter, luciferase luminescence, overnight. 0.72% of 360,000 active;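 active = inhibition of the luminescence signal of 40% or more relative to plate controls, in a single-dose primary screen at 18.75 µM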
CF NFkB block = cystic fibrosis NF-kB activation inhibition; inhibition, % at 5 µM; KKLEB NF-kB-GFP reporter, PAF-induced, GFP fluorescence overnight; AID 588850; 0.86% of 360,000 active;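 active = at least 50% inhibition at 5 µM, scaled per plate between neutral and stimulator controls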;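 note: PAF is a Pseudomonas aeruginosa culture filtrate used as stimulus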
MITF TRPM1 inh = MITF TRPM1 promoter inhibition in SK-MEL-5 cells | SK-MEL-5 TRPM1 promoter luciferase, 24 h | inhibition, % at 12.5 µM | 0.83% of 330,000 active;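 active = mean inhibition across replicates of 60% or more, whatever share of single replicates reaches that level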
Peg3 prom inh-2 = Peg3 promoter inhibition confirmation. shares compounds with Peg3 prom inh-1. HeLa PEG-Prom luciferase reporter, luminescence, overnight. inhibition, % at 20 µM. 84% of 1,300 active;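 active = at 20 µM dose, 40% or more inhibition averaged across four replicates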
A number is an active result. Compounds with a hit are over-represented: about 2.7% of the library has one in this group of screens.

COc1cc(OC)c2cc(C(=O)N/N=C/c3ccccc3O)[nH]c2c1 was read as KKLEB cytotox inactive, Shn3 inh set2 89, Peg3 prom inh-1 72, HIF-2a inh inactive, CF NFkB block inactive, MITF TRPM1 inh inactive and Peg3 prom inh-2 59.
COc1ccc(SN=C2C(C)=CC(=O)C=C2C)cc1 was read as KKLEB cytotox inactive, Shn3 inh set2 inactive, Peg3 prom inh-1 inactive, HIF-2a inh inactive, CF NFkB block inactive and MITF TRPM1 inh inactive.
For O=C(NCCCN1CCCC1=O)C(=O)NCC1OCCN1S(=O)(=O)c1cc(F)ccc1F (stereo unspecified) the results were KKLEB cytotox inactive, Shn3 inh set2 inactive, Peg3 prom inh-1 inactive, HIF-2a inh inactive and CF NFkB block inactive.
Screening Cc1nn(Cc2c(Cl)cccc2Cl)c(C)c1NC(=O)c1cnn2c(C(F)F)cc(-c3ccccc3)nc12 returned KKLEB cytotox inactive, Shn3 inh set2 inactive, Peg3 prom inh-1 inactive, HIF-2a inh inactive, CF NFkB block inactive and MITF TRPM1 inh inactive.
For Cc1c(CCOC(=O)C23CC4CC(CC(C)(C4)C2)C3)sc[n+]1CC(=O)c1ccccc1 the results were KKLEB cytotox inactive, Shn3 inh set2 inactive, Peg3 prom inh-1 54.1, HIF-2a inh inactive, CF NFkB block inactive, MITF TRPM1 inh inactive and Peg3 prom inh-2 90.5.
`O=C(Cn1cc(COc2ccc(Cl)c(Cl)c2)nn1)NS(=O)(=O)c1ccccc1OC(F)(F)F` gave KKLEB cytotox inactive, Shn3 inh set2 inactive, Peg3 prom inh-1 inactive, HIF-2a inh inactive and CF NFkB block inactive.
CCOc1ccccc1C(=O)NCC(=O)N(C)CC(=O)Nc1ccc(N2CCOCC2)cc1 was read as KKLEB cytotox inactive, Shn3 inh set2 inactive, Peg3 prom inh-1 inactive, HIF-2a inh inactive and CF NFkB block inactive.
CN(N=Cc1ccccc1O)c1ccc2ccccc2n1 was read as KKLEB cytotox inactive, Shn3 inh set2 inactive, Peg3 prom inh-1 inactive, HIF-2a inh inactive and CF NFkB block inactive.
`COc1cccc(C(O)c2nc(-c3ccc(OC)nc3)cs2)c1` (stereo unspecified) gave KKLEB cytotox inactive, Shn3 inh set2 inactive, Peg3 prom inh-1 inactive, HIF-2a inh inactive and CF NFkB block inactive.
NC(=O)SCC(=O)Nc1ccc(Cl)c(Cl)c1 was read as KKLEB cytotox inactive, Shn3 inh set2 inactive, Peg3 prom inh-1 66.3, HIF-2a inh inactive, CF NFkB block inactive, MITF TRPM1 inh inactive and Peg3 prom inh-2 inactive.
CN1C/C(=C/c2ccccc2[N+](=O)[O-])C(=O)/C(=C\c2ccccc2[N+](=O)[O-])C1 was read as KKLEB cytotox inactive, Shn3 inh set2 inactive, Peg3 prom inh-1 95.9, HIF-2a inh inactive, CF NFkB block inactive, MITF TRPM1 inh 62.3 and Peg3 prom inh-2 99.5.
For CCCCNC(=O)C(NC(=O)c1cccs1)C(=O)c1ccccc1 (stereo unspecified) the results were HIF-2a inh inactive.
O=C(CCN1C(=O)/C(=C/c2ccccc2)SC1=S)NNC(=O)c1ccncc1 was read as KKLEB cytotox inactive, Shn3 inh set2 inactive, Peg3 prom inh-1 inactive, HIF-2a inh inactive, CF NFkB block inactive and MITF TRPM1 inh inactive.
CCN(CC)c1ccc(C(=C2C=CC(=[N+](CC)CC)C=C2)c2ccccc2)cc1 was read as KKLEB cytotox -86.3, Shn3 inh set2 96.7, Peg3 prom inh-1 95.9, HIF-2a inh 83.8, CF NFkB block 85.0, MITF TRPM1 inh 108.6 and Peg3 prom inh-2 98.6.
CCOC(=O)C1(C)CCCN1C(=O)c1ccc(OC)cc1 (stereo unspecified) was read as KKLEB cytotox inactive, Shn3 inh set2 inactive, Peg3 prom inh-1 inactive, HIF-2a inh inactive and CF NFkB block inactive.
`COC(CNC(=O)c1ccc2c3c(onc13)-c1ccccc1C2=O)OC` gave KKLEB cytotox inactive, Peg3 prom inh-1 102, HIF-2a inh inactive, CF NFkB block inactive, MITF TRPM1 inh 80 and Peg3 prom inh-2 99.
Screening O=C1NC(=O)/C(=C/c2cccc([N+](=O)[O-])c2)N1 returned KKLEB cytotox inactive, Shn3 inh set2 inactive, Peg3 prom inh-1 inactive, HIF-2a inh inactive, CF NFkB block inactive and MITF TRPM1 inh inactive.
`COc1ccc(/C=C/C(=O)c2ccc3c(c2)OCCO3)cc1[N+](=O)[O-]` gave KKLEB cytotox inactive, Shn3 inh set2 inactive, Peg3 prom inh-1 71.1, HIF-2a inh inactive, CF NFkB block inactive, MITF TRPM1 inh inactive and Peg3 prom inh-2 79.8.
O=C(Nc1ccccc1N1CCOCC1)c1cc(-c2ccncc2)nc2ccccc12 was read as KKLEB cytotox inactive, Shn3 inh set2 inactive, Peg3 prom inh-1 63.1, HIF-2a inh inactive, CF NFkB block inactive, MITF TRPM1 inh inactive and Peg3 prom inh-2 57.5.
c1ccc(CN2CCC(CNc3ncnc4ccccc34)C2)cc1 (stereo unspecified) was read as KKLEB cytotox inactive, Shn3 inh set2 inactive, Peg3 prom inh-1 inactive, HIF-2a inh inactive, CF NFkB block inactive and MITF TRPM1 inh inactive.
For COC(=O)c1cccc(N2C(=O)C[C@](Sc3ccc(C)cc3)(C(=O)OC)[C@H]2c2ccccc2)c1 the results were HIF-2a inh inactive.
Screening CCCCCCCn1c(=N)n(CC(O)c2ccco2)c2ccccc21 (stereo unspecified) returned KKLEB cytotox inactive, Shn3 inh set2 inactive, Peg3 prom inh-1 80.3, HIF-2a inh inactive, CF NFkB block inactive, MITF TRPM1 inh inactive and Peg3 prom inh-2 90.7.
For COC1CCC2(C)C(=CCC3C4CC(O)CC4(C)CCC32)C1 (stereo unspecified) the results were KKLEB cytotox inactive, Shn3 inh set2 inactive, Peg3 prom inh-1 inactive, HIF-2a inh inactive, CF NFkB block inactive and MITF TRPM1 inh inactive.
For COc1ccc(C(O)(CC(C)C)C(CN2CCOCC2)c2ccccc2)cc1 (stereo unspecified) the results were KKLEB cytotox inactive, Shn3 inh set2 inactive, Peg3 prom inh-1 70.9, HIF-2a inh inactive, CF NFkB block inactive, MITF TRPM1 inh inactive and Peg3 prom inh-2 73.2.
Screening O=S(=O)(c1cc(F)ccc1F)N1CCC2(CC1)OCCO2 returned KKLEB cytotox inactive, Shn3 inh set2 inactive, Peg3 prom inh-1 inactive, HIF-2a inh inactive, CF NFkB block inactive and MITF TRPM1 inh inactive.
CC1(C(=O)NS(=O)(=O)Cc2cccc(Cl)c2)CCN1C(=O)C/C=C/c1ccccc1 (stereo unspecified) was read as KKLEB cytotox inactive, Shn3 inh set2 inactive, Peg3 prom inh-1 inactive, HIF-2a inh inactive and CF NFkB block inactive.
`Cc1nn(-c2ccccc2)c2c1C(c1ccc([N+](=O)[O-])cc1)N1C(=N2)C(=O)Nc2ccccc21` (stereo unspecified) gave KKLEB cytotox inactive, Shn3 inh set2 inactive, Peg3 prom inh-1 52.8, HIF-2a inh inactive, CF NFkB block inactive, MITF TRPM1 inh inactive and Peg3 prom inh-2 50.4.
For Cc1c(C(=O)Nc2ccc(F)cc2)oc2ccc(S(=O)(=O)N3CCCC3)cc12 the results were KKLEB cytotox inactive, Shn3 inh set2 inactive, Peg3 prom inh-1 inactive, HIF-2a inh inactive, CF NFkB block inactive and MITF TRPM1 inh inactive.

Screening results: PubChem BioAssay, several laboratories
